# Bioassay records deposited in PubChem by National Center for Advancing Translational Sciences (NCATS).
# JMJD2A Tudor inh – qHTS Assay for Inhibitors of JMJD2A-Tudor Domain. 390,000 tested, 4.4% active. Potency, µM (series often up to 114 µM), usual class: inhibitors. Lysine-specific demethylase 4A (Homo sapiens), O75164. AlphaScreen JMJD2A-Tudor / H3K4me3 peptide binding; also: nearly all actives have a fitted effect of over 50% in size
# Sfp inh – qHTS Assay for Inhibitors of Bacillus subtilis Sfp phosphopantetheinyl transferase (PPTase) | Biochemical Sfp PPTase activity, qHTS | Potency, µM, most hits filed as inhibitors | 310,000 tested, 3.5% active | 4'-phosphopantetheinyl transferase ffp (Bacillus subtilis), Q9F4F7;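 also: the enzyme is Sfp with the accession as filed and its product quenches rhodamine fluorescence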
#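 Compounds were incubated with enzyme (final 15 nM) for 15 min at room temperature before substrate addition started the reaction. Fluorescence at 525 nm excitation, 598 nm emission was recorded immediately and after 30 minutes.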
# HP1b binding inh – HTS for Inhibitors of HP1-beta Chromodomain Interactions with Methylated Histone Tails; AlphaScreen HP1-beta / biotin-H3K9me3 peptide binding; Chromobox protein homolog 1 (Homo sapiens), P83916; Potency, µM (doses to about 114 µM), most hits filed as inhibitors; AID 540317, 2011; 390,000 tested, 0.56% active; also: nearly all actives have a fitted effect of over 70% in size
# Target sequence (P83916 whole entry, looked up): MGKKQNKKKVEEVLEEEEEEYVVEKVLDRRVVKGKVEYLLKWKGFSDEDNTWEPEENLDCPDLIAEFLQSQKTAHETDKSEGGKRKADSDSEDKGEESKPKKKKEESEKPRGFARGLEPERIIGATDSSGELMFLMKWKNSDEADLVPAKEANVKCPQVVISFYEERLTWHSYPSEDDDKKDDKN
#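 Compound inhibition of the preformed complex between 50 nM HP1-beta and 50 nM biotinylated H3K9me3 peptide was read by AlphaScreen. Buffer was PBS pH 7.4 with 0.01% Tween-20. Incubations ran 30 min at room temperature, with 10 ug/mL donor/acceptor beads.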
# BAZ2B block – qHTS Assay for Inhibitors of BAZ2B. AID 504333, 2011. AlphaScreen BAZ2B-H3K14Ac peptide displacement. 360,000 tested, 4.4% active. Bromodomain adjacent to zinc finger domain protein 2B (Homo sapiens), Q9UIF8. Potency, µM (top dose mostly 114 µM), most hits filed as inhibitors; also: nearly all actives have a fitted effect of over 60% in size
#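 Protein-peptide AlphaScreen: BAZ2B 50 nM, b-H3K14Ac 50 nM, 1x PBS pH 7.4 + 0.01% Tween-20. Preincubation 30 min RT; cpd 30 min RT (top 110 uM); beads 20 min RT, light-protected.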
# G9a block – qHTS Assay for Inhibitors of Histone Lysine Methyltransferase G9a | Potency, µM (doses to about 102 µM), hits mostly inhibitors | AID 504332, 2011 | G9a H3K9 monomethylation, AlphaScreen, 2 h | 350,000 tested, 8.8% active; also: nearly all actives have a fitted effect of over 75% in size
# Target sequence (Q96KQ7 913-1193 limits assumed): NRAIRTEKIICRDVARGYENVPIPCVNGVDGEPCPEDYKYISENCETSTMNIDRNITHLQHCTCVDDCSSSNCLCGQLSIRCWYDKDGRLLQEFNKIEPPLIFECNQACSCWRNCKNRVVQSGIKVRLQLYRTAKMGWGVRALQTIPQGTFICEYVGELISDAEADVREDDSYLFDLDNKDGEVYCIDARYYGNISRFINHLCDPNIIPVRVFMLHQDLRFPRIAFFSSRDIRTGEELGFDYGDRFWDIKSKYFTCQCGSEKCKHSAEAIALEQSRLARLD
#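 G9a (20 nM) was preincubated 15 min with compound, then reacted 2 h at room temperature with 500 nM biotin-H3K9 peptide and 20 µM SAM. Monomethyl-H3K9 detected by AlphaScreen using anti-H3K9me1 antibody.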
# Hits are given with their value; . = inactive; ? = inconclusive; / = no result shown; ! = not active in a repeat; [ ] = remark or other dose. A selection: hits, their analogues and other compounds. The true share with any hit is near 12%. Calls follow the shape of the dose curve; as a rule, active = well fitted curve in the direction sought with a large enough effect; inconclusive = small, poorly fitted or top-dose-only effect, or another doubt; inactive = no such curve, though single readings can be large; an effect the other way counts as inactive or inconclusive.
SMILES,JMJD2A Tudor inh,Sfp inh,HP1b binding inh,BAZ2B block,G9a block
CCOC(=O)C1CCN(Cc2nc3ccc([N+](=O)[O-])cc3c(=O)n2-c2ccc(OC)cc2OC)CC1,.,.,.,.,31.6µM
COc1ccc2c(c1)O[C@H](c1ccc3c(c1)OCO3)[C@@H](OC(=O)Nc1cc(OC)c(OC)c(OC)c1)C2=O,/,.,/,?,50µM
CCCSc1ncc(Cl)c(C(=O)N2CCN(c3ccc(OC)cc3)CC2)n1,?,/,.,35µM,10µM
O=C(NCc1ccccn1)C1CCN(Cc2cccc(OCc3ccccc3)c2)CC1,3.5µM,.,?,?,.
Cc1sc(NC(=O)C2CCCCC2C(=O)O)c(C(N)=O)c1-c1ccccc1 (stereo not given),.,.,.,.,35µM
CN(Cc1ccccc1)c1nc(-c2ccc([N+](=O)[O-])cc2)nc2ccccc12,?,.,.,?,.
O=C(NCCN1CCNCC1)c1ccccc1O,.,/,.,/,/
CCCCOC(=O)C1=C(C)Nc2ncnn2C1c1ccc(OC)c(OC)c1 (stereo not given),.,.,.,?,50µM
NC(=O)c1ccc[n+](CC(=O)c2ccc(Br)cc2)c1,.,.,.,.,.
Cc1cc(OCC(=O)NNC(=S)NC(=O)c2cccs2)ccc1Cl,.,.,.,.,31.6µM
CC(=O)N1CCC(C(=O)Nc2nnc(C(C)C)s2)CC1,.,/,.,/,/
COc1ccc(NC(=S)N2CCN(c3ncccn3)CC2)c(OC)c1,.,50µM,.,.,.
CCc1ccc(NC(=O)C(C)OC(=O)CC(NC(C)=O)c2ccccc2)cc1 (stereo not given),.,.,.,.,.
O=C(NCC1CCCN1S(=O)(=O)c1cccs1)c1ccccc1F (stereo not given),.,/,.,.,.
Cc1ccc(C(=O)Oc2ccc(Br)cc2C(=S)N2CCOCC2)cc1,.,.,?,.,39.8µM
O=C(NN1C(=O)/C(=C/c2ccc(O)cc2)SC1=S)c1cccc(O)c1,?,.,.,?,44.7µM
Cc1[nH]n(-c2ccccc2)c(=O)c1/C=N/c1nn[nH]n1,.[11.4 µM],.,.,?,50µM
CN1CCN2c3ccccc3CC3(C(=O)OC(C)(C)OC3=O)C2C1 (stereo not given),.,/,.,/,/
COc1ccc(C(CC(=O)Nc2ccc(OC)c(OC)c2)N2Cc3ccccc3C2=O)cc1 (stereo not given),.,/,.,79µM,.
CCOc1ccccc1OCCOCCN1CC(C)OC(C)C1 (stereo not given),?,.,.,?,16µM
COc1ccc(CNC(=S)Nc2cccc(OC)c2)cc1,.,.,.,.,.
O=C(CCN1CCN(c2ccccc2)CC1)NNC(=O)Cc1ccc(Br)cc1,.,/,.,.,.
CC[C@]1(C(=O)OC)[C@H]2C(=O)N(C)C(=O)[C@H]2[C@H]2CN=C(SCc3ccc(C(=O)OC)cc3)N21,.,/,.,/,/
COc1ccccc1-n1cc(-c2ccc(Cl)cc2)[nH]c1=O,.,.,.,?,56µM
COc1ccccc1OCCC(=O)NCc1ccc2c(c1)OCO2,35µM,.,.,.,.
SMILES,JMJD2A Tudor inh,Sfp inh,HP1b binding inh,BAZ2B block,G9a block
Cc1[nH]c2ccccc2c1C(=O)COC(=O)C1CC(=O)N(Cc2ccco2)C1 (stereo not given),.,.,.,.,?
Cc1ccc(Nc2cc(C)c(O)c(C)c2)cc1,40µM,?,50µM,7.1µM,25µM
O=S1(=O)N=C(N/N=C/c2ccc(Br)o2)c2ccccc21,?,.,.,.,40µM
CCOc1ccc(C(=S)NC2CCCCC2)cc1OC,?,44.7µM,?,.,12.6µM
CCOC(=O)C1CCN(C(=O)CCC(=O)NNc2nc3ccccc3c3nc(C)nn23)CC1,.,.,.,.,45µM
CCN(c1cccc(C)c1)S(=O)(=O)c1nnc(NC(=O)c2cccs2)s1,?,/,?,3.5µM,3.2µM
CC(C)S(=O)(=O)c1csc(C(=O)NN)c1Cl,.,?,.,.,44.7µM
CCOc1ccc(-c2c(=O)n(OCc3ccccn3)c3ccccc3[n+]2[O-])cc1,.,?,.,.,.
COc1cc(SC)ccc1C(=O)Nc1ccc2c(c1)OCCO2,.,.,.,.,50µM
CS(=O)(=O)c1ccc(C(=O)Nc2nc(-c3ccco3)c(-c3ccco3)s2)cc1,?,/,40µM,40µM,10µM
C#CCOCCOCCOCCNc1nc(N2CCN(C(=O)[C@H](CCCN=C(N)N)n3cc(C(N)[C@@H](C)CC)nn3)CC2)nc(N2CCN(C(=O)[C@H](CCC(=O)O)n3cc([C@@H](N)CC(N)=O)nn3)CC2)n1 (stereo not given in full),50.1µM,/,.,/,/
C=CCN=Cc1c(C)[nH]n(-c2ccccc2)c1=O,.,.,.,.,.
COc1ccc(-n2cc(-c3ccc(Br)cc3)[nH]c2=S)cc1,.,.,.,?,.
CC(C)(NC(=O)c1ccccc1)c1nc2ccccc2s1,79µM,/,?,.,.[2.33 µM]
COc1ccc(NC(=O)CC(C)CC(=O)NCc2ccc(F)cc2)c(OC)c1 (stereo not given),.,.,.,.,/
S=c1[nH]nc(COc2ccccc2)n1/N=C/c1ccc(Cl)cc1,.,.,.,.,7.1µM
O=C(CCn1nnnc1CN1CCOCC1)N1CCC(c2ccccc2F)C1 (stereo not given),.,.,.,.,.
CCc1ccc(N2Cc3ccccc3C2)cc1,.,?,.,?,10µM
COC(=O)C1=CC(C(=O)c2cccs2)=NN(c2ccc(OC)cc2)C1C(=O)OC (stereo not given),25µM,.,?,8.9µM,13µM
O=C(Nc1ccccc1C(=O)NC(Cc1ccccc1)C(=O)O)c1ccco1 (stereo not given),.,.,.,.,.
O=Cc1ccc2noc(-c3ccc(Cl)cc3)c2c1,.,.,.,.,22.4µM
COCCNC(=O)c1nc2ccccc2s1,.,.,.,.,.
C=CCn1c(SC(C)C#N)nc2ccccc2c1=O (stereo not given),.,/,.,/,/
O=C(COC(=O)CCC(=O)c1ccc(F)cc1)NCCc1ccccc1,.,/,.,/,/
O=C(CNS(=O)(=O)c1ccc2ccccc2c1)OCc1nnc(-c2ccccc2)o1,.,.,.,.,22µM
CN1CCS/C1=C/C=C1\SC(=S)N(CC(=O)O)C1=O,?,?,.,50µM,45µM
